High-throughput results (PubChem)
Hits are enriched below; roughly 10% of the tested compounds scored in any of these assays.
hNpr1 antagonist: human Npr1 receptor antagonism | actives 1.6% (n = 76,000) | AID 1347048 | P16066 | Potency, µM (doses to about 46.3 µM), for the others: top-dose activity change, negative = inhibition, usual class: inhibitors | HEK293 hNpr1 GloSensor cGMP, ANP-stimulated luminescence; calls by dose curve; note: nearly all actives have a fitted effect of over 60% in size
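Compound pre-incubated 30 min at room temperature on GloSensor-loaded HEK293 cells stably carrying hNpr1 and the pGS-40F cGMP biosensor. Stimulation uses hNppA at 0.1 nM final; luminescence is taken at baseline and 20 min post-agonist.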
FLuc inh: Photinus pyralis luciferase inhibition; P08659; purified P. pyralis luciferase, luminescence, biochemical; actives 2.5% (n = 76,000); Potency, µM (top dose mostly 115 µM), usual class: inhibitors; note: nearly all actives have a fitted effect of over 65% in size
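Luminescence read by CCD imaging after purified firefly luciferase (10nM final) was added to substrate buffer holding 10uM D-luciferin and 10uM ATP, pH 7.5, pre-dosed with compound.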
NIH3T3 tox: cytotoxic compounds in NIH 3T3 cells; actives 4.3% (n = 94,000); Potency, µM (top dose mostly 96.7 µM), without a hit: at the highest dose activity change, negative = cytotoxicity, most hits filed as inhibitors; NIH 3T3 viability, CellTiter-Glo ATP luminescence, 48-72 h; AID 1345082; note: nearly all actives have a fitted effect of over 55% in size
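NIH 3T3 cells at 400 cells/well received 23 nL of compound by pintool and were incubated 48 or 72 h at 37 °C. Viability was read as ATP-coupled CellTiter-Glo luminescence.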
GPT2 inhibitor: GPT2 alanine aminotransferase inhibition | Recombinant GPT2, coupled pyruvate oxidase/HRP Amplex Red fluorescence | Q8TD30 | Potency, µM (highest dose often 57.7 µM), for inactives: at the top dose activity change, negative = inhibition, most hits filed as inhibitors | actives 0.25% (n = 100,000); note: nearly all actives have a fitted effect of over 60% in size
Target sequence (Q8TD30 whole entry, looked up): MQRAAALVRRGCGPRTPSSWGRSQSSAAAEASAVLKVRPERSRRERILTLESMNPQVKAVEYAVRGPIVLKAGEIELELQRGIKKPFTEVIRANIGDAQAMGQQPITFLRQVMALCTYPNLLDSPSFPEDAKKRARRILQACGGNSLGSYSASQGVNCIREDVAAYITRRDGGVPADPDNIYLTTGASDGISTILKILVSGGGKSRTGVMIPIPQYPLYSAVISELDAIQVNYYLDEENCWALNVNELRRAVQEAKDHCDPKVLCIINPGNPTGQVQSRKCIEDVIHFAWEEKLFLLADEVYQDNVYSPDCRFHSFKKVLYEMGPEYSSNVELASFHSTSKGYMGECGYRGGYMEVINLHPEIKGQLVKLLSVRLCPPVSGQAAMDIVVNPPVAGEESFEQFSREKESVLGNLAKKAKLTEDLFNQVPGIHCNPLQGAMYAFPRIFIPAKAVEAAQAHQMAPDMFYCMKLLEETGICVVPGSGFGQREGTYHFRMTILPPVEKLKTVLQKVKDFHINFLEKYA
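GPT2 10ng/uL, a-KG 250uM, L-Ala 2mM, HEPES pH7.5 + 0.0001% Tween; 30 min RT. Then Amplex mix (PO/HRP/ThPP), 30 min RT dark, fluorescence. AOA 50uM used as positive control.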
HEK cytotox: HEK 293 cell cytotoxicity; HEK 293 viability, ATP luminescence (CellTiter-Glo), 48-72 h; actives 6.6% (n = 94,000); AID 1345083; Potency, µM (top dose mostly 115 µM), without a hit: at the highest dose activity change, negative = cytotoxicity, actives largely listed as inhibitors; note: nearly all actives have a fitted effect of over 60% in size
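qHTS cytotoxicity; HEK 293, 250 cells/well; compound pinned; 48 or 72 hr, 37 degree Celsius, 5% CO2, 95% humidity; CellTiter-Glo, 10 min RT; luminescence (ATP).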
Numbers without * were called inactive; i = inactive; ? = inconclusive; . = no result given; [ ] = remark or other dose. Unless noted, calls come from the whole dose curve; as a rule, active = well fitted curve in the direction sought with a large enough effect; inconclusive = small, poorly fitted or top-dose-only effect, or another doubt; inactive = no such curve, though single readings can be large; an effect the other way counts as inactive or inconclusive. % is set by controls: 0 for no effect and ±100 for the full control effect; potency is the fitted concentration of half-maximal effect.

SMILES	hNpr1 antagonist	FLuc inh	NIH3T3 tox	GPT2 inhibitor	HEK cytotox
O=C(O)COc1ccc(-c2nccc3c2C(=O)N(Cc2c[nH]c4ccccc24)CC(COc2ccccc2)O3)cc1 (stereo not drawn)	7.3%	?	?	-9.0%	3.7%
Cc1ccccc1C(=O)N1CCCC1C(=O)N1CCC(N2CCOCC2=O)CC1 (stereo not drawn)	.	.	-3.4%	1.4%	4.8%
CN(C)C(C(=O)N1CCC(F)(F)CC1)c1ccccc1F (stereo not drawn)	3.5%	i	-1.7%	i[11.5 µM]	i
CC(=O)Nc1ccc(CN2CCC(N3Cc4ccccc4C3=O)CC2)cc1	.	.	2.0%	i	3.5%
CCC1Oc2ccc(NC(=O)c3ccc(C#N)cc3)cc2CN(Cc2ccccc2F)C1=O (stereo not drawn)	-20.1%	i	?	i	44.7µM*
O=C1OC[C@@H]2CCN(Cc3ccccc3Cl)Cc3ccc(F)cc3N12	-1.5%[70.6 µM]	i	-24.1%[174 µM]	-5.5%[88.5 µM]	70.8µM*
CCc1ccc(NC(=O)COc2ccc(-c3nnc4n3CCCC4)cc2)cc1	0.6%	i	-19.9%	i	-3.8%
CN(C)CCNC(=O)C1(C)CN(Cc2ccccc2)Cc2ccc(Nc3ccccc3)nc21 (stereo not drawn)	0.5%	i	15.8µM*	-3.9%	28.2µM*
CC1(Cc2ccc3c(c2)OCO3)CCCN(C(=O)c2cncc(Cl)c2)C1 (stereo not drawn)	-4.7%	i	?	-32.0%	31.6µM*
COCC(=O)N1CCCC(C(=O)N2CCC(N3Cc4cccn4C3=O)CC2)C1 (stereo not drawn)	.	.	i	i	0.0%
O=C1Nc2ccc(/C=C/c3ccccc3)cc2C(=O)N2CC[C@H](NS(=O)(=O)c3cccs3)[C@@H]12	0.4%	?	?	2.0%	?
COc1cccc(-c2ccc(CN3CCCC(NC(=O)c4ccc(F)cc4)C3)cc2)c1 (stereo not drawn)	.	.	31.6µM*	-6.9%	11.2µM*
O=C(c1cccs1)N1CCCC(n2cc(-c3nc(-c4ccccc4)no3)nn2)C1 (stereo not drawn)	?	35.5µM*	?	i	?
Cn1ccnc1-c1ccc(N2CCC(C(O)Cc3ccccc3)CC2)nn1 (stereo not drawn)	?	?	?	-17.4%	?
O=C(CNC(=O)c1cccc(-c2ccc(C(F)(F)F)cc2)c1)NCCC1CCCCC1	.	.	22.4µM*	i	22.4µM*
COc1ccc(-c2noc(-c3cccn3CC(=O)Nc3ccc(F)c(F)c3)n2)cc1F	-2.9%	i	?	i	-17.2%
COc1cccc(C(=O)Nc2cccc(-c3nnc4n3CCCC4)c2)c1	-4.6%	i	-15.8%	4.2%	-22.6%
CN1CCC2(C1)CN(CC1CC1)c1ccc(C(=O)NCc3cccs3)cc12 (stereo not drawn)	-10.9%[70.6 µM]	i	?	i	100µM*
O=C(c1cccc(Cl)c1)N1CCC(n2cc(-c3nc(-c4ccccc4)no3)nn2)C1 (stereo not drawn)	-15.8%	?	?	i	39.8µM*
CCc1cnc(N)nc1N1CCC(Oc2ccc(F)cc2)CC1	-15.4%	i	?	-7.9%	?
O=C(N[C@@H]1CCN(C(=O)CCc2ccccc2F)C[C@H]1O)c1ccccn1	-2.7%	i	1.6%	1.9%[11.5 µM]	i
CCCCCNC(=O)c1cc(-c2ccccc2OC)nc2c1cnn2C	.	.	?	.	-29.7%
COCCNC(=O)C1CCCN(Cc2cccc(-c3ccsc3)c2)C1 (stereo not drawn)	.	.	?	.	-26.6%
COc1ccc(-c2cc(N3CCC(NC(=O)c4ccc(C)c(C)c4)C3)n[nH]2)cc1 (stereo not drawn)	4.1%	i	?	?	50.1µM*
N#Cc1cc([N+](=O)[O-])c2sc(C(N)=O)[n+]([O-])c2c1	.	.	.	12.6µM*	.
SMILES	hNpr1 antagonist	FLuc inh	NIH3T3 tox	GPT2 inhibitor	HEK cytotox
O=C(NCc1ccc(Cl)cc1)c1cc2n(n1)CC(c1ccc(Cl)cc1)OC2 (stereo not drawn)	?	i	35.5µM*	3.6%	?
Cc1nnc(-c2cc(-c3cnn(C)c3)ccn2)n1-c1ccccc1	2.5%[70.6 µM]	i	89.1µM*	-5.5%[88.5 µM]	?
CN(Cc1ccccc1)Cc1cn(C[C@H]2O[C@@H](CC(=O)N3CCCC3)[C@H](O)[C@@H]2O)nn1	5.2%[70.6 µM]	i	-3.6%[174 µM]	-6.9%[88.5 µM]	-0.6%[172 µM]
O=C1N[C@H](CC(=O)N2CCC(c3ccccc3)C2)C(=O)Nc2ccccc21 (stereo partly drawn)	6.5%	i	i	i	9.6%
O=C(Nc1cnc(-c2ccc(C(F)(F)F)cc2)nc1)C1CCOC1 (stereo not drawn)	-19.7%	17.8µM*	?	i	?
COC(=O)c1[nH]nc2c1C(c1ccc(OC)c(OC)c1Cl)CC(=O)N2 (stereo not drawn)	-1.2%	i	-16.5%	-4.0%[11.5 µM]	-17.3%
Cc1ccc(NC(=O)c2cc(NC(=O)C3CC3)cc3nc(C)ccc23)cc1	3.6%	i	?	0.8%	?
CCC(=O)N1CCc2c(C(=O)NCc3cc(C)ccc3C)cccc21	2.7%	i	-10.6%	-5.0%	-29.0%
Cc1ccc(C2Cn3nnc(C(=O)N4CCC(C(=O)NCc5ccco5)CC4)c3CO2)cc1 (stereo not drawn)	4.7%	31.6µM*	i	1.3%	2.6%
Cc1ccc(C2Cn3nnc(C(=O)N4CCC(C(=O)NC5CCCCCC5)CC4)c3CO2)cc1 (stereo not drawn)	-11.7%	?	-25.8%	-2.7%	?
Cc1cc(C)c(CNC(=O)c2nc(-c3ccc(F)cc3)cc3c2ccn3C(C)C)c(=O)[nH]1	2.7%[70.6 µM]	i	44.7µM*	i	50.1µM*
COc1ccc(C)cc1NC(=O)C1CC(=O)N(c2n[nH]c3cc(Br)ccc23)C1 (stereo not drawn)	-18.5%	i	?	i	44.7µM*
O=C1[C@@H]2C[C@@H](CN2C2CCC2)Oc2ccccc2N1Cc1ccc(OC(F)(F)F)cc1	-29.1%[70.6 µM]	i	39.8µM*	-9.9%[88.5 µM]	70.8µM*
CN1CCN(c2cc(=O)c3ccnc(-c4ccnn4C)c3o2)CC1	1.5%[70.6 µM]	i	39.8µM*	0.7%[88.5 µM]	-7.0%[172 µM]
CNC(=O)CCn1ncc2cc(OCc3ccccc3-c3cccc(OC)c3F)ccc21	-15.8%[70.6 µM]	i	44.7µM*	-11.4%[88.5 µM]	?
COc1ccc2c3c1CN(C(=O)NCc1ccccc1)CC3=CC(C)(C)CO2	.	.	?	.	39.8µM*
